Our source for the composite z-score and z-score values is PubChem BioAssay.

The subject of test [1] is PRMT1 (protein arginine N-methyltransferase 1). The test can be described thus: PRMT1 binders on small-molecule microarrays, primary screen, biochemical, small-molecule microarray, 635 nm fluorescence (AID 1088).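 Also: binding of Prmt1 protein to compounds spotted on small-molecule microarray slides.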 The conditions noted are these: small-molecule microarray binding, higher = more signal.
Test [2] can be described thus: yeast growth modulation, basal conditions, primary screen, YJM789 clinical isolate, OD600, 24 h (AID 1089).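 Also: growth of clinical yeast isolate S. cerevisiae YJM 789 seeded 1000 cells per well; test concentration not given here.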 The conditions noted are these: S. cerevisiae YJM789 growth, higher = more signal, called active from +8 up or from −8 down.
Test [3] is described as follows: fission yeast growth modulation, primary screen, strain 972, OD600, 24 h, no modulator (AID 1090).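 Also: basal condition with compound alone and no growth modifier present; test concentration not given here.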 The conditions noted are these: S. pombe 972 growth, higher = more signal, called active from +8 up or from −8 down.
The nature of test [4]: S. cerevisiae growth modulation with rapamycin, primary screen, strain BY4716, OD600, 96 h (AID 1091). Also: test concentration not given here. The conditions noted are these: higher = more signal, called active from +8 up or from −8 down.
The target in test [5] is Torsin-1A-interacting protein 2 (Homo sapiens) (UniProt Q8NFQ8). In words: LULL1 binders on small-molecule microarray, primary screen, cell lysate, human LULL1 lysate, 635/667 nm fluorescence (AID 1092).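 Also: probe is lysate of COS7 cells overexpressing human LULL1; score merges per-feature 667 nm fluorescence with signal-to-noise.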 The conditions noted are these: hLULL1 lysate binding, 635 nm fluorescence, higher = more signal.
The nature of test [6]: E. coli growth modulation, two-sided OD650, primary screen, E. coli filamentation project, strain DRC41, 24 h (AID 1093).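 Also: MC1000 strain lacking acrAB efflux and sulA so SOS filamentation is blocked; test concentration not given here.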 The conditions noted are these: OD650, 24 h, higher = more signal, called active from +8 up or from −8 down.
Test [7] is described as follows: small-molecule microarray binders of probe aLefty2, primary screen, biochemical, biotinylated probe, 635/667 nm fluorescence (AID 1094).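 Also: score merges spot fluorescence near 667 nm with spot signal-to-noise ratio.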 The conditions noted are these: higher = more signal.
Test [8] relates to Noggin (protein binding on small-molecule microarray). In words: Noggin binders on small-molecule microarray, primary screen, biochemical, 635/667 nm fluorescence (AID 1095).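 Also: score merges 667 nm feature fluorescence with signal to noise over triplicate slides.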 The conditions noted are these: 635 nm fluorescence, higher = more signal.
Test [9] addresses Neurogenic locus notch homolog protein 3 (Homo sapiens) (UniProt Q9UM47). The test can be described thus: NOTCH3 binders on small-molecule microarray, primary screen, biochemical, 635/667 nm fluorescence (AID 1096). The conditions noted are these: NOTCH3 binding, 635 nm fluorescence, higher = more signal.
Test [10] is described as follows: small-molecule microarray binders of probe aEGFR, primary screen, biochemical, biotinylated probe, 635/667 nm fluorescence (AID 1097).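 Also: probe is a biotinylated anti-EGFR antibody binding compounds printed on slides; score combines fluorescence near 667 nm and signal to noise of each spot.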 The conditions noted are these: higher = more signal.
Test [11] deals with Plasmodium falciparum Sir2 (PF13_0152, Sir2A). In words: pfSir2 binders on small-molecule microarrays, primary screen, biochemical, small-molecule microarray, 635 nm fluorescence (AID 1098).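 Also: score merges spot fluorescence intensity with its signal-to-noise ratio.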 The conditions noted are these: small-molecule microarray binding, fluorescence 635 nm; higher = more signal.
A short description of test [12]: small-molecule microarray binders of probe aDKK1, primary screen, biochemical, biotinylated probe, 635/667 nm fluorescence (AID 1099).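 Also: score merges 667nm spot fluorescence with signal to noise across triplicate slides; reference of the scale not given here.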 The conditions noted are these: higher = more signal.
The nature of test [13]: small-molecule microarray binders of probe aCHRDL2, primary screen, biochemical, biotinylated probe, 635/667 nm fluorescence (AID 1100). The conditions noted are these: higher = more signal.
Test [14] in a line: splicing luciferase reporter signal modulators, primary screen, spliceosome inhibition project, cell-based, HEK293, splice +/- reporter (AID 1101).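 Also: HEK293 cells carrying a splicing-competent luciferase reporter gene; test concentration not given here.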 The conditions noted are these: luminescence, 24 h, higher = more signal, called active from +8 up or from −8 down. For orientation: In a reporter assay the amount or activity of a reporter protein is the signal.
The target of test [15] is Fibroblast growth factor 10 (Homo sapiens) (UniProt O15520). In words: FGF10 binders on small-molecule microarrays, primary screen, biochemical, small-molecule microarray, 635 nm fluorescence (AID 1102). The conditions noted are these: FGF10 binding, fluorescence 635 nm, higher = more signal.
Test [16] concerns glycogen synthase kinase-3 (GSK3A per assay name; protocol says GSK3B). In words: GSK3 binders on small-molecule microarrays, primary screen, biochemical, small-molecule microarray, 635 nm fluorescence, GSK3A (AID 1103). Also: the record names both GSK3A and GSK3B. The conditions noted are these: small-molecule microarray binding, fluorescence 635 nm; higher = more signal.
Test [17] concerns the target Epidermal growth factor receptor (Homo sapiens) (UniProt P00533). In words: EGFR binders on small-molecule microarrays, primary screen, biochemical, small-molecule microarray, 635 nm fluorescence (AID 1104).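 Also: score merges 667 nm emission intensity with spot signal to noise over triplicate slides.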 The conditions noted are these: EGFR binding, higher = more signal.
Test [18] concerns the target Follistatin-related protein 3 (Homo sapiens) (UniProt O95633). The test can be described thus: FSTL3 binders on small-molecule microarrays, primary screen, biochemical, small-molecule microarray, 635 nm fluorescence (AID 1105).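 Also: score merges emission near 667 nm and signal to noise per printed spot across three slides.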 The conditions noted are these: FSTL3 binding, higher = more signal.
Test [19] addresses Dickkopf-related protein 1 (Homo sapiens) (UniProt O94907). The test can be described thus: DKK1 binders on small-molecule microarrays, primary screen, biochemical, small-molecule microarray, 635 nm fluorescence scan (AID 1106).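 Also: score merges emission near 667 nm with signal to noise over three replicate slides.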 The conditions noted are these: DKK1 binding, higher = more signal.
For test [20], the system named is Inhibin beta A chain (activin A). In words: INHBA (activin A) binders on microarrays, primary screen, biochemical, small-molecule microarray, 635 nm fluorescence scan (AID 1107).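 Also: mouse activin A protein probed at 4.33 µg/mL on printed slides; score merges bound-protein fluorescence near 667 nm with spot signal-to-noise.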 The conditions noted are these: small-molecule microarray binding, higher = more signal.

Activity calls are given as the source filed them.

Sequence of Follistatin-related protein 3 (Homo sapiens) (O95633 whole entry, looked up): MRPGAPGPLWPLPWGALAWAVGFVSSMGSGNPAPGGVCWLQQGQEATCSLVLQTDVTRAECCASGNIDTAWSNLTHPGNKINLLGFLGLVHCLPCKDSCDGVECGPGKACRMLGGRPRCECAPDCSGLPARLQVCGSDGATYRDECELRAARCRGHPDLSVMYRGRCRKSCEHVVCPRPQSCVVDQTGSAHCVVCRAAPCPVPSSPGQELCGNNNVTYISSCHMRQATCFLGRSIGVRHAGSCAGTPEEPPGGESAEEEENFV
Sequence of Dickkopf-related protein 1 (Homo sapiens) (O94907 whole entry, looked up): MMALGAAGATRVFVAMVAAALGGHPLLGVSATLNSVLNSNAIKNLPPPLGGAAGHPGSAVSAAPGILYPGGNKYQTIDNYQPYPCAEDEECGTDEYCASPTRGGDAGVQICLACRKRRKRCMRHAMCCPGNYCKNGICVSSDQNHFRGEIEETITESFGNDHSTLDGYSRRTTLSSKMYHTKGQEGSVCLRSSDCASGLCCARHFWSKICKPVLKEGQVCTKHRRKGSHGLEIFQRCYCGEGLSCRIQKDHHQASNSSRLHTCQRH
Sequence of Epidermal growth factor receptor (Homo sapiens) (P00533 whole entry, looked up): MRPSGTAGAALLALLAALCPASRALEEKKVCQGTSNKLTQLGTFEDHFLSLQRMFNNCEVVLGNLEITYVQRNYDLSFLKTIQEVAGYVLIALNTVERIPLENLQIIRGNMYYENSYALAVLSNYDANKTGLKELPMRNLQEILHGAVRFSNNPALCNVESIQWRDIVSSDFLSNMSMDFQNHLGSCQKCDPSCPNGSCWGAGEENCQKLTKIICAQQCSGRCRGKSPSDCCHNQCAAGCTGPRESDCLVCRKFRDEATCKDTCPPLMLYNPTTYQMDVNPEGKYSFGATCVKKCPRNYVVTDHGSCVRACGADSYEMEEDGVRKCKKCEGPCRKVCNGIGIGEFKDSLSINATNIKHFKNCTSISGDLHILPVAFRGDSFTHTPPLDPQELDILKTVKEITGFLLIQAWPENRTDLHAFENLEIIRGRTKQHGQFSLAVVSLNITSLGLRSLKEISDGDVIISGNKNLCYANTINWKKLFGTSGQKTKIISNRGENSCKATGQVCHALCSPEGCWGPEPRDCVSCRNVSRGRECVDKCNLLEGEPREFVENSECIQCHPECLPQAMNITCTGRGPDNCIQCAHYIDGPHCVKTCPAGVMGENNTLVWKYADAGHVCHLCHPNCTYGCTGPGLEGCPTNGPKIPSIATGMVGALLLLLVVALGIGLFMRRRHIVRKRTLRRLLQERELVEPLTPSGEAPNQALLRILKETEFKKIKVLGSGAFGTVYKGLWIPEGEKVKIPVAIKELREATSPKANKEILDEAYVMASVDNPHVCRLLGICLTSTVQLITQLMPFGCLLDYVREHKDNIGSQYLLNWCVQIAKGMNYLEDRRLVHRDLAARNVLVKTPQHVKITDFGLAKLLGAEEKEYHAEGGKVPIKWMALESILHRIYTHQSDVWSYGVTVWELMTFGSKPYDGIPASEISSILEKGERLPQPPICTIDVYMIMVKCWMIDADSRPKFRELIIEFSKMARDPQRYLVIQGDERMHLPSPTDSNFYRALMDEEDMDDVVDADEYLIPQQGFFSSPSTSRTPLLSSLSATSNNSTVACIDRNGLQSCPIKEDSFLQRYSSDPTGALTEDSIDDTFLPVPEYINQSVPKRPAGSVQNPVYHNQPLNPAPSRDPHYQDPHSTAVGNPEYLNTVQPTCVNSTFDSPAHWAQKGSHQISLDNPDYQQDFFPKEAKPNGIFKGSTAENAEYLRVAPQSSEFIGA
Sequence of Neurogenic locus notch homolog protein 3 (Homo sapiens) (Q9UM47 whole entry, looked up): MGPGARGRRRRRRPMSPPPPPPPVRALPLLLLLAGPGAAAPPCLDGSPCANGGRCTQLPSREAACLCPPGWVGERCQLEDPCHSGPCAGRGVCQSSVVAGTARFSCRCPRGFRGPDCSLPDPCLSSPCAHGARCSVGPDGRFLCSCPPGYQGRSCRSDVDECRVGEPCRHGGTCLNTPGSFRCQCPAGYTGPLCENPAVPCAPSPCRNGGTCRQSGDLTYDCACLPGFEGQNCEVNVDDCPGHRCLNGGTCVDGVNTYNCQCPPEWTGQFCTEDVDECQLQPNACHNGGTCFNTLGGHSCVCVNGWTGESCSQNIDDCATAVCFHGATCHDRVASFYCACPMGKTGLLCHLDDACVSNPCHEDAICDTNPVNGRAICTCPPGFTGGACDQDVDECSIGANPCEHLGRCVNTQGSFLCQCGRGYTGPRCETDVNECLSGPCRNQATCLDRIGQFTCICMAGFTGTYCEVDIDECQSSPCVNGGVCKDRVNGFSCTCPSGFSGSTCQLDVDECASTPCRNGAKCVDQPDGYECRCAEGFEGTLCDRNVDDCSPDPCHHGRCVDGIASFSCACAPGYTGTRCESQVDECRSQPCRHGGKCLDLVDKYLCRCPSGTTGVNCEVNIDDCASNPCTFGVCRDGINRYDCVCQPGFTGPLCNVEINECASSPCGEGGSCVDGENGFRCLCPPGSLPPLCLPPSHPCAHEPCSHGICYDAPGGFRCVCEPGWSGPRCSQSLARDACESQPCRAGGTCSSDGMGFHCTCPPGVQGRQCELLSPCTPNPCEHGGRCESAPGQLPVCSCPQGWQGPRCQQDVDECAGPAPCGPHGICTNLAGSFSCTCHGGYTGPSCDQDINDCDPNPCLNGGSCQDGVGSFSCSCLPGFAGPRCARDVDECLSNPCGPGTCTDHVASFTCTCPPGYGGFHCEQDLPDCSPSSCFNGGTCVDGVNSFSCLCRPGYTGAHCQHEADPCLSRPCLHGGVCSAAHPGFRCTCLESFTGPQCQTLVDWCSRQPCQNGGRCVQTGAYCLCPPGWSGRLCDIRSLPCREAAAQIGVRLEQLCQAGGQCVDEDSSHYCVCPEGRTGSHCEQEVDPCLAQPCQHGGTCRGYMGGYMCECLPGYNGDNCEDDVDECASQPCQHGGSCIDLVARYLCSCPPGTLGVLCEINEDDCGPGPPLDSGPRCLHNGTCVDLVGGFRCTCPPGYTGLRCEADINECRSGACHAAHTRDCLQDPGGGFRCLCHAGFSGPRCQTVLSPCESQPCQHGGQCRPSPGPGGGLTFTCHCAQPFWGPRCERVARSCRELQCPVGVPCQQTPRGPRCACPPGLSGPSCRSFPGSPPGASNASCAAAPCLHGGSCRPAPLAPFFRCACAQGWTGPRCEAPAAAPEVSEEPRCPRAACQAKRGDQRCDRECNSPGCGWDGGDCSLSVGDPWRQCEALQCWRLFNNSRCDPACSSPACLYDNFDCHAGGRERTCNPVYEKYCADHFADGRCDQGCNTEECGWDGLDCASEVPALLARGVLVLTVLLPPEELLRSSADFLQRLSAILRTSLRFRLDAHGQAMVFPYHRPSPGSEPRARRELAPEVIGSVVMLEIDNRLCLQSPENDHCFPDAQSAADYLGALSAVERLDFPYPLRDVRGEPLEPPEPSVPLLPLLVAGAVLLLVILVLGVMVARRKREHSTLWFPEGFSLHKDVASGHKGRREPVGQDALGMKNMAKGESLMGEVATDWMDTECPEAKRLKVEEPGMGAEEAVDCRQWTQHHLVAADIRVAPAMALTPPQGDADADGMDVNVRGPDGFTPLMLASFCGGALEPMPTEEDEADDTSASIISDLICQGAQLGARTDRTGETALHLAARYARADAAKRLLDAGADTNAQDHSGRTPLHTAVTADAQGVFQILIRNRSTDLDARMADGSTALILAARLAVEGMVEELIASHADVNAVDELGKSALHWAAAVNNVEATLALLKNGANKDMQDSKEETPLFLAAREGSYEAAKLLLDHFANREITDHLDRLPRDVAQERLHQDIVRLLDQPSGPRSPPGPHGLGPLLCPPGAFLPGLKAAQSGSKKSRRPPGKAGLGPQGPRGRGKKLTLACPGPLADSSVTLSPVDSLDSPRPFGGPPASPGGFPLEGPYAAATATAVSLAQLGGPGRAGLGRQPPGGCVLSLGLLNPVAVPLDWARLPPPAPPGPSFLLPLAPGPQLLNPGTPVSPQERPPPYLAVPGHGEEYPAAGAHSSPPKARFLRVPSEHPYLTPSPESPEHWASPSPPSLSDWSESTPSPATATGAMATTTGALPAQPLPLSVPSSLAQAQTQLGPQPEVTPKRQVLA
Sequence of Fibroblast growth factor 10 (Homo sapiens) (O15520 whole entry, looked up): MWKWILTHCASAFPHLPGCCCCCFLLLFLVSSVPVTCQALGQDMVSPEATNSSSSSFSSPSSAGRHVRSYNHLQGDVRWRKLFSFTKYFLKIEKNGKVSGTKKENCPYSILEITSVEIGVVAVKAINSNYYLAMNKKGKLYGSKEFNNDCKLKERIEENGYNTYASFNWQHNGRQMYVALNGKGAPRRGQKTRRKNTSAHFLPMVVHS
Sequence of Torsin-1A-interacting protein 2 (Homo sapiens) (Q8NFQ8 whole entry, looked up): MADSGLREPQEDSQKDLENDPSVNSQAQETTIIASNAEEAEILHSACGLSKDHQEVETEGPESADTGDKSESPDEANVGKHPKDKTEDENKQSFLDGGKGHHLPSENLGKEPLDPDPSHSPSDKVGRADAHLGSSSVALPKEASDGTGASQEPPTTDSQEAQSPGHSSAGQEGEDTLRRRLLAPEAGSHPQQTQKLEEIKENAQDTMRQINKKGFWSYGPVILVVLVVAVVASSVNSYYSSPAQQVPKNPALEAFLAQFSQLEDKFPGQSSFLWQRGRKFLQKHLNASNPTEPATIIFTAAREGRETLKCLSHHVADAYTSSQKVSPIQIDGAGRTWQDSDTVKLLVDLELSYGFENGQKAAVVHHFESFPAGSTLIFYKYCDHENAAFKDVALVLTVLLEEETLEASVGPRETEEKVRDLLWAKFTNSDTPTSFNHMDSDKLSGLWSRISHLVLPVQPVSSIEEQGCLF

As to `CCN1C(=O)[C@H]2[C@H]3[C@H](O)[C@H](O)CC(=NOCC=C(C)CCC=C(C)C)[C@H]3CC[C@H]2C1=O`, the composite z-score in [1] was 1.56; in test [5] it was 1.52; in test [7] it was -0.0355; in test [8], 1.32; in test [9] it was 1.13; in test [10] it was 0.186. Also, the composite z-score is 0.908 in test [11]; -0.338 in test [12]; -1.31 in [13]; 1.13 in test [15]; 1.17 in test [16]; 1.18 in test [17]. In addition, the composite z-score worked out at 1.43 in [18], 1.74 in [19] and 1.1 in [20]. The z-score in [2] is -0.541 (inactive); in test [3] it was 0.0853 (inactive); in test [4], -1.11 (inactive); in test [6] it was 0.707 (inactive); in test [14], 0.886 (inactive).
For the molecule `O=C1[C@H]2[C@H]3[C@H](O)[C@H](O)CC(=NO[C@@H]4O[C@H](CO)[C@@H](O)[C@H](O)[C@H]4O)[C@H]3CC[C@H]2C(=O)N1Cc1ccccc1`, the composite z-score is 1.46 in [1]; 0.903 in test [5]; -0.0015 in test [7]; 1.02 in [8]; 0.669 in test [9]; -0.0565 in test [10]. The composite z-score in test [11] is 0.366; in test [12], -0.223; in test [13], -0.752; in [15], 0.437; in test [16], 0.656; in test [17], 0.426. The figures for the composite z-score in test [18], in test [19] and in test [20] were 0.0042, -0.566 and -1.42, respectively. Further, the z-score in test [2] is -0.509 (inactive); in [3], -0.468 (inactive); in test [4], -0.987 (inactive); in test [6], -0.61 (inactive); in test [14], -0.741 (inactive).
For the molecule `Cc1ccc(S[C@]2(C(=O)NCC(F)(F)F)CC(=O)N(Cc3ccccc3Cl)[C@@H]2c2ccc(CO)cc2I)cc1`, the composite z-score in test [1] was 1.33; in test [5], 2.34; in test [7] it was -0.0998; in [8], -1.07; in test [9] it was -0.573; in [10], -0.284. Moreover, the composite z-score in [11] was 1.23; in test [12], 0.122; in test [13] it was 0.828; in test [15], -0.798; in test [16], -0.457; in [17], -1.15. Besides, the composite z-score in test [18] was -0.978; in test [19] it was -1.05; in test [20] it was 0.117. Besides, the z-score was 0.294 (inactive) in test [2]; -3.18 (inactive) in [3]; 1.06 (inactive) in test [4]; 0.492 (inactive) in test [6]; -1.34 (inactive) in [14].
On to `COC(=O)[C@@]1(Cc2ccc(F)cc2)[C@@H]2C(=CC(=O)[C@H]2CC(=O)C(=O)N(C)C)CN1C(=O)c1ccccc1`, for which the composite z-score in [1] came out at 1.14; in test [5], 3.5; in [7], 0.393; in [8], 0.171; in [9], 1.02; in test [10] it was 0.396. Moreover, the composite z-score is 0.346 in test [11]; 1.31 in test [12]; 0.921 in test [13]; 0.625 in test [15]; 1.29 in test [16]; -0.0946 in [17]. The composite z-score in test [18] is 1.06; in test [19] it was -0.251; in [20], 0.637. The z-score in test [2] is 1 (inactive); in [3], 1.84 (inactive); in test [4], 8.71 (active); in [6], -0.399 (inactive); in test [14], -1.17 (inactive).
For `COC(=O)CC=C[C@H](C)[C@H](CO)NS(=O)(=O)c1ccc(C)cc1`, the composite z-score in test [1] was 0.562; in test [5], 0.368; in test [7] it was -0.243; in test [8], 0.504; in [9] it was 0.506; in [10] it was -0.0953. Besides, the composite z-score in test [11] was 0.227; in test [12], -0.397; in test [13], -0.707; in test [15], 0.62; in [16], 0.252; in [17], 0.573. Besides, the composite z-score was 0.48 in [18], 0.987 in test [19] and -0.273 in [20]. For the same molecule, the z-score in [2] is -0.0524 (inactive); in test [3], -0.256 (inactive); in [4] it was -0.142 (inactive); in test [6] it was -0.518 (inactive); in test [14], 0.636 (inactive).
